Screens: PubChem, ICCB-Longwood Screening Facility, Harvard Medical School
Bm FixLJ act: increases Burkholderia fixLJ two-component signaling | 29,000 tested, 0.3% active | z-score (test concentration not listed) | B. multivorans fixK-promoter GFP reporter, 18 h; active compounds read high;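 active = replicate mean overnight rise in green fluorescent reporter signal, 3 or more SD over negative controls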
* hit, by the source's call; ! = not active in a repeat. Many of the other results were omitted from the sample, so hits are more common in it than they were.

`CCCN1C(C(=O)c2ccccc2)=C(OC(=O)C(C)(C)C)c2ccccc2S1(=O)=O` gave Bm FixLJ act 0.47.
COC(=O)CN1C(C(=O)c2ccccc2)=C(OC(=O)c2ccc(F)cc2)c2ccccc2S1(=O)=O was read as Bm FixLJ act 1.56.
Screening O=C(NCc1cc2cc(Cl)ccc2[nH]1)C1CC2(CCNCC2)CN1 (stereo not drawn) returned Bm FixLJ act -1.15.
NC(CO)C(=O)NNCc1ccc(O)c(O)c1O (stereo not drawn) was read as Bm FixLJ act 3.05*!.
Cc1ccc(CNC(=O)c2ccc(Cn3c(=O)c4ccccc4n(CC(=O)Nc4c(C)cc(C)cc4C)c3=O)cc2)cc1 was read as Bm FixLJ act -0.52.
For Cc1ccc(C)c2c(C)c(C(=O)N3CCC(O)(c4cccnc4)CC3)[nH]c12 the results were Bm FixLJ act 0.38.
`CCN(CCOc1ccccc1)C(=O)NC1CC2C(=O)NCC(=O)N2C1` (stereo not drawn) gave Bm FixLJ act 0.86.
O=C(NCc1cc(-c2ccc(F)cc2)no1)C1CCCCn2nnnc21 (stereo not drawn) was read as Bm FixLJ act -1.82.
For CCc1oc(C(=O)Nc2cccc(-c3nncn3C)c2C)cc1CN1CCCC1 the results were Bm FixLJ act -0.18.
Screening C=CCOc1cc(Cl)c(CN2CCS(=O)(=O)CC2)cc1OC returned Bm FixLJ act 0.14.
CC1CCCCN1CCCNC(=O)Cn1ncc2c3ccccc3n(Cc3ccccc3F)c2c1=O (stereo not drawn) was read as Bm FixLJ act -0.46.
`Fc1cccc(CN2CCN(Cc3cnc(NCC4CCCO4)nc3)CC2)c1` (stereo not drawn) gave Bm FixLJ act -0.88.
For COc1nc2c(cc1C(=O)NC1COCC1Cc1ccncc1)C(=O)N(C1CCCC1)C2 (stereo not drawn) the results were Bm FixLJ act 0.51.
For Cc1cc(/C=C/c2ccc3cc(N(C)C)ccc3[n+]2C)c(C)n1-c1ccccc1 the results were Bm FixLJ act 4.03*.
O=S(=O)(Cc1ccc(Cl)cc1F)NCc1nnnn1-c1ccccc1 was read as Bm FixLJ act -0.29.
For CC(NC(=O)c1ccc2c(c1)nc(N1CCOCC1)n2C)c1cnn(C)c1 (stereo not drawn) the results were Bm FixLJ act 1.26.
`Cc1sc(-c2ccno2)cc1S(=O)(=O)N(C)Cc1ccon1` gave Bm FixLJ act -1.64.
Screening Cc1cccc(C(=O)N2CC3CCC(C2)N(Cc2c(C)noc2C)C3=O)c1 (stereo not drawn) returned Bm FixLJ act -1.72.
Screening CCCc1cc(C(=O)N2CC[C@@]3(C(=O)O)CCCN(C)[C@H]3C2)n[nH]1 returned Bm FixLJ act -0.77.
Screening O=C(Cn1ncc2c3ccccc3n(Cc3ccc(F)cc3)c2c1=O)NCc1cccs1 returned Bm FixLJ act -0.7.
